Data on eight compounds can be found in PubChem BioAssay.

Experiment [1] deals with Wnt5a (protein binding on small-molecule microarray). The experiment in a line: Wnt5a binders on small-molecule microarray, primary screen, biophysical, 635/667 nm fluorescence (AID 1142).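 Also: fluorescence read at 667 nm with signal to noise per printed feature.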 As to conditions: 635 nm fluorescence, higher = more signal.
The nature of experiment [2]: cell viability in Huh7 cells, primary screen, cytotoxicity control for HCV replication inhibitor project, CellTiter-Glo luminescence, basal, 48 h (AID 1143).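 Also: Huh7 hepatoma cells carrying a hepatitis C replication reporter with no stimulus; test concentration not given here.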 As to conditions: Huh7 HCV replicon, higher = more signal, called active from +8 up or from −8 down. In general terms: Cellular ATP, detected with luciferase, serves as a proxy for viable cell number.
Experiment [3] is described as follows: P. aeruginosa biofilm formation inhibitors, primary screen, PAO1 strain, BacTiter-Glo luminescence, LB-PBS (AID 1144). As to conditions: 12 h, higher = more signal.
Experiment [4] is described as follows: CREB reporter modulators without forskolin, primary screen, cell-based, PC12, CRE-LacZ reporter, unstimulated (AID 1145). As to conditions: no forskolin, luminescence, 4.5 h, higher = more signal, called active from +8 up or from −8 down.
The nature of experiment [5]: CREB reporter modulators under forskolin, primary screen, cell-based, PC12, CRE-LacZ reporter, forskolin-stimulated (AID 1146).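 Also: PC12 cells with 6xCRE LacZ reporter stimulated by forskolin 10 µM; beta-galactosidase reporter signal reflecting CREB driven transcription.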 As to conditions: luminescence, 4.5 h, higher = more signal, called active from +8 up or from −8 down.
Experiment [6] addresses Streptavidin (Streptomyces avidinii) (UniProt P22629). The experiment in a line: streptavidin binders on small-molecule microarray, primary screen, artefact control for SMM compound annotation, biophysical, 635/667 nm fluorescence (AID 1147).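 Also: signal reflects streptavidin binding to arrayed compounds as a control protein.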 As to conditions: streptavidin binding, higher = more signal.
Experiment [7] can be described thus: small-molecule binders of probe aInhba, primary screen, biochemical, small-molecule microarray, 635/667 nm fluorescence (AID 1148).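 Also: score merges 667nm spot fluorescence with signal-to-noise for antibody binding to printed compounds.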 The note with it: higher = more signal.
Experiment [8] deals with Torsin-1A (Homo sapiens) (UniProt O14656). The experiment in a line: torsin A binders from cell lysate, primary screen, small-molecule microarray, wild-type, 635/667 nm (AID 1149). The note with it: COS7 hTOR1A-WT lysate, 635 nm fluorescence, higher = more signal.
The target is the same in experiment [9]. Description: small-molecule binders of mutant TOR1A in lysate, primary screen, cell lysate, small-molecule microarray, COS7 lysate, 635/667 nm fluorescence (AID 1150).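 Also: score pools 667 nm emission and signal to noise measuring lysate protein binding.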 The note with it: COS7 hTOR1A mutant lysate, 635 nm fluorescence, higher = more signal.
Experiment [10] has as its system Sonic hedgehog protein (Shh). The experiment in a line: small-molecule binders of Shh protein, primary screen, biochemical, small-molecule microarray, 635/667 nm fluorescence (AID 1151).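 Also: Shh protein binding to compounds spotted on small-molecule microarray slides; score combines spot fluorescence intensity with signal-to-noise across triplicate slides.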 The note with it: small-molecule microarray binding, 635 nm fluorescence; higher = more signal.

SMILES strings stand for the structures. Active and inactive are the calls of the source. Unless noted, no rule for the calls is given here.

Chain of Torsin-1A (Homo sapiens) (O14656 whole entry, looked up): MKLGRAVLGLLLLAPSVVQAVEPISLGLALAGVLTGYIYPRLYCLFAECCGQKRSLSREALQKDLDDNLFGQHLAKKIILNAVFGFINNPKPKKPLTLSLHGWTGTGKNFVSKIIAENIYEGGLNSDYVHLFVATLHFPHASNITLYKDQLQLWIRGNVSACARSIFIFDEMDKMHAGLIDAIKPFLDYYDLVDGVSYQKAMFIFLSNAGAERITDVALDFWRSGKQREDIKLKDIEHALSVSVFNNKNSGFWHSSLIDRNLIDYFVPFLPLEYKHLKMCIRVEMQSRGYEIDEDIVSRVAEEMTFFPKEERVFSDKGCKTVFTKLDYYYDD
Chain of Streptavidin (Streptomyces avidinii) (P22629 whole entry, looked up): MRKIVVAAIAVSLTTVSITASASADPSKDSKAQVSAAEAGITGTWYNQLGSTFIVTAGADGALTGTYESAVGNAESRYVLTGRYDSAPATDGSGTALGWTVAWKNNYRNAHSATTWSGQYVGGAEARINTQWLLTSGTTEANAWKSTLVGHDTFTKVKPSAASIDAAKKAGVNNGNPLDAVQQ

Take `C=CCN1Cc2ccccc2C[C@@]2(N=C(c3ccc(OCCCO)cc3)O[C@H]2c2ccccc2)C1=O`: the composite z-score in experiment [1] came out at 0.762; in [6], 0.0967; in [7], 0.0471; in experiment [8], 0.233; in experiment [9], 0.983; in experiment [10], 1.05. The z-score in [2] was -5.03 (inactive); in experiment [3], -0.8 (inactive); in [4] it was -0.23 (inactive); in experiment [5], -1.51 (inactive).

As for `C=C(COC)/C(=C/C[C@@H](OC(=O)c1ccncc1)c1ccc(OCCO)cc1)c1cnc2ccccc2c1`, the composite z-score amounted to 0.884 in experiment [1]; 2.13 in [6]; 0.0419 in experiment [7]; 0.77 in experiment [8]; 0.327 in experiment [9]; 2.09 in [10]. The z-score is -3.25 (inactive) in [2], -1.28 (inactive) in [3], 7.95 (inactive) in [4] and 0.34 (inactive) in experiment [5].

In the case of `COCCCNC(=O)[C@@H]1c2ccccc2C(=O)N(Cc2ccccc2C(F)(F)F)[C@H]1c1ccc(CO)cc1`, the composite z-score in experiment [1] is 0.143; in [6], -0.194; in experiment [7], 0.0536; in [8] it was 0.285; in experiment [9], 0.331; in [10], 0.23. For the same compound, the z-score in experiment [2] is 0.442 (inactive); in [3] it was 0.309 (inactive); in experiment [4], -0.385 (inactive); in experiment [5], -1.45 (inactive).

Turning to `CC(C)C(=C=CC[C@@H](O)c1ccccc1OCCO)C[C@@H](O)COCc1ccccc1`, the composite z-score stood at 0.679 in experiment [1]; 0.235 in experiment [6]; 0.15 in experiment [7]; 0.636 in experiment [8]; 1.1 in experiment [9]; 1.98 in [10]. Besides, the z-score in [2] is -5.62 (inactive); in [3], 0.173 (inactive); in experiment [4], 18.5 (active); in experiment [5], -0.762 (inactive).

Regarding `C=CCNC(=O)[C@@H]1[C@H]2C(=O)O[C@H](c3ccccc3)[C@H](c3ccccc3)N2[C@H](c2ccccc2OCCO)[C@@]12C(=O)N(C(=O)OCCOC)c1ccc(C#CC3=CCCCC3)cc12`, the composite z-score in [1] was 0.18; in [6] it was 0.497; in experiment [7] it was -0.146; in [8], 0.458; in [9], 0.669; in [10], 0.634. The z-score in experiment [2] was -4.3 (inactive); in experiment [3], -0.348 (inactive); in [4], 0.0614 (inactive); in experiment [5] it was -1.49 (inactive).

On to `Cc1ccc(S[C@]2(C(=O)NCCN3CCOCC3)CC(=O)N(Cc3ccccc3C(F)(F)F)[C@@H]2c2ccc(CO)cc2I)cc1`, for which the composite z-score in experiment [1] is 0.0381; in [6], -1.49; in [7] it was -0.157; in experiment [8], 0.174; in experiment [9], -0.38; in experiment [10], -0.245. The z-score in [2] was -0.984 (inactive); in [3], -0.487 (inactive); in [4], 0.299 (inactive); in experiment [5] it was 4.04 (inactive).

In the case of `CC(C)CCC[C@@H](C)[C@H]1CC[C@@]2(C)C3=C(CC[C@]12C)[C@@]1(C)CC[C@H](OC(=O)c2ccc(Br)cc2)C(C)(C)C1CC3` (stereo not given in full), the composite z-score amounted to 0.119 in experiment [1]; 0.0916 in experiment [6]; 0.054 in [7]; 0.276 in experiment [8]; 0.409 in experiment [9]; 0.384 in experiment [10]. Also, the z-score was -1.17 (inactive) in [2], -0.784 (inactive) in [3], 0.21 (inactive) in experiment [4] and 0.168 (inactive) in [5].

Consider `C[C@H]1ON(c2ccc(C(=O)OC(C)(C)C)cc2)[C@@H](c2ccc(O)cc2)[C@@H]1C(=O)N1C(=O)OC[C@@H]1c1ccccc1`, for which the composite z-score in experiment [1] was 0.382; in experiment [6], 0.179; in experiment [7], -0.114; in experiment [8], -0.0484; in experiment [9] it was 0.39; in experiment [10], 1.97. Moreover, the z-score in experiment [2] was -2.3 (inactive); in experiment [3], -0.0446 (inactive); in experiment [4], 0.846 (inactive); in [5], 0.0621 (inactive).
